# Bioassay records: PubChem, several laboratories
# The list is not random: actives were taken first. Their share in the collection is about 4.5%.
# aSyn UTR inh: MLPCN primary screen, SNCA 5' untranslated region | alpha-synuclein 5'UTR reporter, inhibitor activity | inhibition, % (tested at 7.5 µM) | actives 0.82% (n = 300,000) | AID 1813; in the data active means inhibition above about 60%;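 further: H4 neuroglioblastoma cells stably carrying SNCA 5'UTR luciferase fusion; 0% = DMSO wells and 100% = positive control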
# Gli-Sufu antag: antagonists of Gli-Sufu signaling | actives 0.74% (n = 340,000) | Sufu-KO-LIGHT fibroblasts, Gli luciferase reporter luminescence | AID 588413 | inhibition, % at 5 µM;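 active means inhibition above about 55%, limit read from the data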;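 further: 0% = DMSO-treated cells and 100% = wells with medium but no cells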
# CSC inhib: blocks cancer stem cells. inhibition, % at 7.5 µM. actives 1.1% (n = 300,000). cancer stem cell-like cells viability, luminescence; in the data active means inhibition above about 75%; tested in HMLE shEcad cells
# 697 NFkB inh: lowers PMA/ionomycin-induced NF-kB signal in 697 B cells; 697 B-cell NF-kB luciferase reporter, 16 h; inhibition, % at 4 µM; actives 0.33% (n = 330,000); in the data active means inhibition above about 35%
# Jurkat NFkB inh: inhibitors of the PMA/ionomycin-induced NF-kB reporter in Jurkat cells; PMA/ionomycin-induced NF-kB luciferase reporter, luminescence; inhibition, % at 4 µM; actives 0.53% (n = 330,000); in the data active means inhibition above about 50%
# Mdm2-MdmX inh: disrupts the human Mdm2-MdmX interaction. AID 485346. actives 3% (n = 330,000). inhibition, % at 8 µM. SaOS-2 split-luciferase Mdm2/MdmX complementation, luminescence;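 active means inhibition of at least 50% at 8 µM in the primary screen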
# Target sequence (O15151 whole entry, looked up): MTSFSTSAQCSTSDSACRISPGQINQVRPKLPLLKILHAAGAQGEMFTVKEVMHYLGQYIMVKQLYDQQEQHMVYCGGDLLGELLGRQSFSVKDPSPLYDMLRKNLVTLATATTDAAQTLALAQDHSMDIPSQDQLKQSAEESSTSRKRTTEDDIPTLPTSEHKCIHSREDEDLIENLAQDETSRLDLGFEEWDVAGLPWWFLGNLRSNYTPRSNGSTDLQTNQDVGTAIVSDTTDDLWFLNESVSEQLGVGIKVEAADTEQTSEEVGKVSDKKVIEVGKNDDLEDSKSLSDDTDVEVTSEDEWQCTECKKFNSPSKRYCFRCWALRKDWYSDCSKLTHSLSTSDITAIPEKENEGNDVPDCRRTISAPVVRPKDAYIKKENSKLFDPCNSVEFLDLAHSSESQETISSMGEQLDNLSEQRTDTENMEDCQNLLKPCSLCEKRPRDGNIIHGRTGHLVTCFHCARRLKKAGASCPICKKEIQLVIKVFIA
# Target sequence (Q00987 whole entry, looked up): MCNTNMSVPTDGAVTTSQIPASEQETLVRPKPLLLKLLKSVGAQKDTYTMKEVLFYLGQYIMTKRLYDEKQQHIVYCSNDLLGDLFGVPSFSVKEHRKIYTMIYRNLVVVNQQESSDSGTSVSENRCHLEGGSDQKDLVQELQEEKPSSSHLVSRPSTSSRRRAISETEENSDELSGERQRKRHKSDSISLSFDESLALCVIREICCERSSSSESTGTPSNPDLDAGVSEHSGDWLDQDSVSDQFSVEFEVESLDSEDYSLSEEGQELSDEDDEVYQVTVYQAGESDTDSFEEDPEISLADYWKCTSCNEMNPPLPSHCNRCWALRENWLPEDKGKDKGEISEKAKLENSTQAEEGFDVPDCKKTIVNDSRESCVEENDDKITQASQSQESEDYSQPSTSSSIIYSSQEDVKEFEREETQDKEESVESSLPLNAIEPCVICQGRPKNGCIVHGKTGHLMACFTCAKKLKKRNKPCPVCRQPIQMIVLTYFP
# Mdm2 MdmX conf: confirmation of human Mdm2/MdmX interaction inhibitors | Mdm2-MdmX binding, luminescent assay | actives 55% (n = 10,000) | inhibition, % at 8 µM | AID 489028 | shares compounds with Mdm2-MdmX inh; in the data active means inhibition above about 40%
# Full FLuc ctr: full-length luciferase inhibition in Mdm2/MdmX counter-screen; inhibition, % at 8 µM; AID 504607; SaOS-2 full-length luciferase counterscreen, luminescence; shares compounds with Mdm2-MdmX inh; actives 77% (n = 6,200);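 active means mean inhibition at 8 µM reaching about 37%, which flags the compound as non-specific, limit read from the data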;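 further: p53-null SaOS-2 cells with luciferase driven by a doxycycline-inducible promoter; compound on cells about two nights before reading with doxycycline added after day one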
# An asterisk follows results filed as active; ? = inconclusive; . = no result shown; + = active, no number.
SMILES,aSyn UTR inh,Gli-Sufu antag,CSC inhib,697 NFkB inh,Jurkat NFkB inh,Mdm2-MdmX inh,Mdm2 MdmX conf,others
O=S(=O)(c1ccc(NC(=S)N/N=C/c2ccc(N3CCOCC3)cc2)cc1)N1CCOCC1,3.5,-1.8,-1.0,-22.6,9.6,-4.4,.,
CCOC(=O)c1c(CN(C)C)n(C)c2c(O)c(N=NC(N)=O)c3ccc(Br)cc3c12,-41.4,-17.3,-1.4,-14.1,-28.2,77.1*,46.6*,Full FLuc ctr=27.9
C=C(C)COc1ccc(-c2n[nH]c(C)c2-c2ccc(OC)cc2)c(O)c1,-2.6,10.4,+,5.3,17.2,61.1*,49.0*,Full FLuc ctr=71.5*
Cc1nn(Cc2c(F)c(F)c(F)c(F)c2F)c(C)c1NC(=O)c1ccc(COc2ccc(Cl)cc2Cl)o1,33.3,27.6,36.7,9.1,13.6,47.4,.,
COc1ccc(NC(=O)CSc2nc3c(sc4ccccc43)c(=O)n2CCCN2CCCC2)cc1,-20.7,11.5,8.3,-1.2,15.5,98.1*,70.3*,Full FLuc ctr=23.1
N=c1c(-c2nc3ccccc3[nH]2)cc(C(=O)c2cccs2)nn1-c1ccccc1,-28.0,7.6,-13.5,-33.2,-17.4,56.0*,39.7,Full FLuc ctr=58.7*
Cc1ccc(C(=O)N2CCN(c3ccc(NC(=O)c4cc(C)cc(C)c4)cc3)CC2)cc1,13.8,10.9,-33.5,-36.2,7.9,21.3,.,
CN1CCN(c2ccccc2NC(=O)c2ccc(-c3ccc(Cl)c(Cl)c3)o2)CC1,7.8,24.1,89.8*,-2.2,6.8,57.7*,22.6,
O=C(CCSc1nc2ccccc2s1)N/N=C/c1c(O)ccc2ccccc12,65.9*,6.9,79.7*,-17.7,24.9,82.4*,82.2*,Full FLuc ctr=31.6
O=S(=O)(c1ccccc1)c1nnn2c1nc(NC1CCN(Cc3ccccc3)CC1)c1cc(Cl)ccc12,33.1,40.3,0.1,-34.5,-8.4,100.3*,36.5,Full FLuc ctr=51.5*
N#CCN(C(=O)COC(=O)CCCNC(=O)c1ccc(Cl)cc1)c1ccccc1,.,-8.1,.,14.2,8.6,-12.8,.,
CN(C)CCCN(C(=O)c1cc(-c2cccs2)nc2ccccc12)c1nc2c(F)cccc2s1,-2.6,11.8,28.9,-3.3,-2.4,57.0*,30.6,
COc1ccc(S(=O)(=O)Cc2ccc(C(=O)N3CCN(c4cccc(C)c4C)CC3)o2)cc1,7.1,12.5,71.7,-24.7,48.5,63.5*,61.0*,Full FLuc ctr=47.2*
Cc1ccc(C(O)(c2ccccc2)c2ccccc2C(C)N(C)C)c(C)c1 (stereo not drawn),-10.3,7.3,21.5,30.3,27.3,62.3*,24.9,
CC1CC(c2ccccc2)NS(=O)(=O)O1 (stereo not drawn),3.3,4.0,0.3,10.2,-1.2,33.6,.,
Cc1ccnc(N/N=C/c2ccccc2)n1,-89.6,-68.8,-4.3,-68.5,-75.1,-20.0,.,
COc1ccc2sc3c(=O)[nH]c4ccccc4c3c2c1,63.0*,7.7,-5.6,-41.6,2.5,71.6*,74.5*,Full FLuc ctr=44.1*
CCN(CC)C(=O)c1oc2ccc(S(=O)(=O)N3CCCCCC3)cc2c1C,13.1,25.3,2.3,-26.6,5.6,7.0,.,
O=C(c1ccc2nc[nH]c2c1)N1CCc2ccccc2C1,6.9,-9.6,17.1,0.6,-9.7,-20.8,.,
COc1cccc(/C=N/n2c(N)c(S(=O)(=O)c3cccs3)c3nc4ccccc4nc32)c1,26.7,-1.7,-4.9,25.9,-6.6,25.0,.,
CC1CCN(S(=O)(=O)c2ccc(C(=O)N3CCCC3C(=O)O)cc2)CC1 (stereo not drawn),.,-14.9,-5.2,8.0,2.9,-25.4,.,
C/C(=N\NC(=O)c1nnn(-c2nonc2N)c1CN(C)c1ccccc1)c1ccccc1O,43.1,3.5,97.7*,-27.0,22.0,69.4*,76.5*,Full FLuc ctr=30.5
O=S(=O)(c1ccc(Br)s1)N1CCC2(CC1)OCCO2,-9.1,3.8,-6.7,6.3,3.9,3.6,.,
CCOC(=O)c1ccccc1NC(=O)CSc1nnnn1C,1.4,-5.4,-7.7,4.1,0.6,5.9,.,
COC(=O)C1=C(C(=O)OC)[C@@H]2N(Cc3ccccc3)c3ccccc3[C@@]23C[C@@H](C(=O)OC)N(C(=O)CC(C)C)C3=N1,18.0,23.7,21.5,11.3,6.6,4.3,.,
SMILES,aSyn UTR inh,Gli-Sufu antag,CSC inhib,697 NFkB inh,Jurkat NFkB inh,Mdm2-MdmX inh,Mdm2 MdmX conf,others
CCc1nc2ccccc2c(C(=O)Nc2cccc(C)c2)c1C,-28.2,-11.2,-14.9,-24.8,5.4,-15.8,.,
Cc1c(/C=N/NC(=O)c2ccc(O)cc2)c2ccccn2c1C(=O)c1ccc(F)cc1,-6.3,-20.8,29.6,23.7,-8.6,46.4,.,
O=C(CSCc1cccc(Br)c1)N=Nc1c(O)[nH]c2ccccc12,-4.9,6.9,-7.6,5.2,-10.6,-5.2,.,
Fc1ccc(-c2nnc(-c3ccc(Cl)cc3Cl)o2)cc1,14.6,.,7.1,-169.2,-136.6,-199.3,.,
C=CCC[C@H](Cc1ccc(F)cc1)C(=O)OC[C@@H](Cc1c[nH]c2ccccc12)NC(=O)[C@@H](CC=C)CC(=O)N[C@@H](CO)Cc1ccccc1,.,-7.0,15.0,-5.4,17.3,45.3,.,
CCOc1ccc(CCNC(=O)C2CCN(S(=O)(=O)N3CCC(C)CC3)CC2)cc1OCC,23.0,-9.5,-11.4,1.2,8.3,-18.7,.,
COc1cc(OC)cc(C(=O)N[C@H](C(=O)NCc2cccs2)C(C)C)c1,-4.9,-3.1,-7.6,11.5,-1.5,-24.2,.,
CC(=O)c1ccc(OC(C)C)c(CN2CCCCC2)c1,21.1,-8.2,-19.5,3.4,-6.2,2.8,.,
Clc1ccc(/C=N/NC2=Nc3cccc4cccc2c34)cc1,-190.6,-73.6,-5.2,-120.2,-76.6,15.0,.,
COc1ccc(Nc2ncnc3ccc(Br)cc23)cc1OC,-11.8,-33.4,3.0,6.7,15.9,57.7*,63.7*,Full FLuc ctr=30.5
O=C(c1ccc(S(=O)(=O)Cc2ccccc2F)c([N+](=O)[O-])c1)N1CCCC1,-30.8,9.7,1.3,33.6,15.2,27.9,.,
C[C@]12CC[C@H](O)CC1=CCC1C2CC[C@@]2(C)C1CC[C@@H]2NC(=O)[C@@H](N)Cc1ccccc1 (stereo partly drawn),.,10.8,-5.5,-18.9,8.6,68.4*,22.9,
CC(=O)OC[C@]12CC[C@H]3[C@@](C)(CC[C@H]4C(C)(C)CCC[C@]34C)[C@@H]1C[C@H](C1=CC(=O)O[C@@H]1OC(C)=O)O2,.,.,132.1*,-7.7,5.1,63.4*,-11.6,
C=CCC[C@@H](Cc1ccc(F)cc1)C(=O)OC[C@@H](Cc1c[nH]c2ccccc12)NC(=O)[C@@H](CC=C)CC(=O)N(CCO)Cc1ccccc1,.,2.0,?,-9.8,7.3,93.3*,26.9,
N#Cc1ccc(C(=O)NC2CCCCCCC2)cc1,-131.9,-58.4,-9.7,-41.3,-77.5,-35.7,.,
COn1c2c(c3c4nonc4ccc31)CCCC2,-4.9,6.1,-20.6,11.6,26.9,58.6*,47.1*,Full FLuc ctr=55.3*
c1ccc(-[n+]2nc(Nc3cccc4ccccc34)sc2-c2c3ccccc3cc3ccccc23)cc1,.,50.0,6.0,-1.5,25.7,64.8*,80.2*,Full FLuc ctr=23.6
Cc1ccc(C(=O)n2c(N)nc3ccccc32)cc1,81.1*,-30.7,12.2,-63.2,10.3,51.7*,44.0*,Full FLuc ctr=97.6*
